PubChem BioAssay (Tox21)
Inconclusive results are not listed. Entries that show only a call come without a potency. Active and inactive are the calls of the source. Unless noted, the call rests on the fitted dose curve.

Target: Thyrotropin receptor (Homo sapiens) (UniProt P16473)
Sequence (P16473 whole entry, looked up): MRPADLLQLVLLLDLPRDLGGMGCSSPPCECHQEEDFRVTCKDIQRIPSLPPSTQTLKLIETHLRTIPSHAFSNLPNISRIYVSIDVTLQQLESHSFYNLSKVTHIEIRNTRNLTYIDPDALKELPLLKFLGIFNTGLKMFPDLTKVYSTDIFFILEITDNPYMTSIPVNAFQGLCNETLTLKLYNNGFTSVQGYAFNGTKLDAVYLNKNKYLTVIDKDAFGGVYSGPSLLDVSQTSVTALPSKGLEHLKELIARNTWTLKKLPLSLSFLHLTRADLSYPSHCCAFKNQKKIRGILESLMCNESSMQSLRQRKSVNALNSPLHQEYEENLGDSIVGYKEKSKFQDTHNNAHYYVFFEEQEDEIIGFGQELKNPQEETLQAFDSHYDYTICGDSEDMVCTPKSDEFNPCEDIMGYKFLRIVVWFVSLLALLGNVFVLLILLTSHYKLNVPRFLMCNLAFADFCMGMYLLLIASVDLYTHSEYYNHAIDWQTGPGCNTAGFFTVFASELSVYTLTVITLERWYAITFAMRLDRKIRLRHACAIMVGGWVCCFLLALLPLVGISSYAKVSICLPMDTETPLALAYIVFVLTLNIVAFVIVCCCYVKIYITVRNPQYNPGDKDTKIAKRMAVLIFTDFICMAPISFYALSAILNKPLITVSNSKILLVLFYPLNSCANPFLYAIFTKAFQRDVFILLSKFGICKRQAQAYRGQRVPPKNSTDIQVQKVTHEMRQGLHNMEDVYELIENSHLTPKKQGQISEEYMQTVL
Assay: qHTS assay to identify small molecule antagonists of the thyroid stimulating hormone receptor (TSHR) signaling pathway (AID 1259385); further: nearly all actives have a fitted effect of over 20% in size; further: potency means the concentration at half of the fitted maximal effect
Settings: TSHR-HEK293 cAMP HTRF, TSH-stimulated antagonist mode; series mostly up to 92.4 µM
How it was run: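 Antagonist mode: compound-treated TSHR-expressing HEK293 cells were stimulated with 1.5 ng/mL TSH (final) in presence of Ro20-1724 for 30 min at RT. HTRF cAMP detection after 1 h; each compound tested at 15 concentrations, triplicate.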
In the case of CC(C)(C)c1ccc(OC2CCCCC2O)cc1 (configuration not stated), the Potency is reported as “inactive”. With c1ccc(-c2nc3ccccc3[nH]2)cc1 the Potency was “inactive”. With CCN(CC)c1ccc(C=O)c(O)c1 the Potency was “inactive”. With CC(C)(C)C1=CC(=O)C(C(C)(C)C)=CC1=O the Potency was “inactive”. For CC(Cc1ccc(O)c(O)c1)C(C)Cc1ccc(O)c(O)c1 (configuration not stated), the Potency was “inactive”. With CC(C)c1ccc2sc3ccccc3c(=O)c2c1 the Potency was 54.5 µM (active). For O=C(N[C@H](CO)[C@H](O)c1ccc([N+](=O)[O-])cc1)C(Cl)Cl, the Potency was “inactive”. With C/C(=C\c1ccc(C(=O)O)cc1)c1ccc2c(c1)C(C)(C)CCC2(C)C the Potency was 29.8 µM (active). With C=Cc1ccc(O)c(OC)c1 the Potency was “inactive”. With Nc1ccc(Oc2cccc(Oc3ccc(N)cc3)c2)cc1 the Potency was “inactive”. For C=CCc1cc(S(=O)(=O)c2ccc(O)c(CC=C)c2)ccc1O, the Potency was “inactive”. For CCCCCCCC/C=C\CCCCCCCC(=O)N(CCO)CCO, the Potency was “inactive”. In the case of C1=CCCC1, the Potency is reported as “inactive”. With O=C(Nc1ccccc1)c1cc(Cl)ccc1O the Potency was “inactive”. For Oc1ccc(Cl)cc1C1CCCC1, the Potency was “inactive”. In the case of O=C1CCC/C=C\CCCCCCCCCC1, the Potency is reported as “inactive”. In the case of CCCCCCCCCC[N+](C)(CCCCCCCCCC)CCC[Si](OC)(OC)OC, the Potency is reported as “inactive”. In the case of c1ccc2occc2c1, the Potency is reported as “inactive”. For CCCCCc1ccc(O)cc1, the Potency was “inactive”.

Test system: not listed separately
Assay: qHTS assay to identify small molecule agonists of the estrogen receptor alpha (ER-alpha) signaling pathway in the presence of an antagonist - cell viability counter screen (AID 1259386; active means well fitted cell-killing curve with a large enough effect in the repeat runs;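 further: cells exposed to compounds for 22 h at 37 °C before the viability read; nearly all actives have a fitted effect of over 30% in size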; further: potency means the concentration at half of the fitted maximal effect)
Settings: VM7Luc4E2 viability, CellTiter-Fluor fluorescence, 22 h; series mostly up to 92.4 µM
How it was run: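 Using estrogen-depleted VM7Luc4E2 cells, the 15-concentration compound series was applied together with 10.0nM ICI-182,780 and incubated 22hr at 37C/5% CO2. Cell viability was then scored by CellTiter-Fluor.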
For c1ccc(-c2nc3ccccc3[nH]2)cc1, the Potency was “inactive”. For CCN(CC)c1ccc(C=O)c(O)c1, the Potency was “inactive”. With CC(C)(C)C1=CC(=O)C(C(C)(C)C)=CC1=O the Potency was “inactive”. In the case of CC(C)c1ccc2sc3ccccc3c(=O)c2c1, the Potency is reported as “inactive”. For CCN(CC)c1ccc(C=O)cc1, the Potency was “inactive”. For O=C(N[C@H](CO)[C@H](O)c1ccc([N+](=O)[O-])cc1)C(Cl)Cl, the Potency was “inactive”. For C/C(=C\c1ccc(C(=O)O)cc1)c1ccc2c(c1)C(C)(C)CCC2(C)C, the Potency was “inactive”. For C=Cc1ccc(O)c(OC)c1, the Potency was “inactive”. With Nc1ccc(Oc2cccc(Oc3ccc(N)cc3)c2)cc1 the Potency was “inactive”. With Nc1ccc(Cl)c([N+](=O)[O-])c1 the Potency was “inactive”. In the case of C=CCc1cc(S(=O)(=O)c2ccc(O)c(CC=C)c2)ccc1O, the Potency is reported as “inactive”. In the case of Nc1ccc(N)c([N+](=O)[O-])c1, the Potency is reported as 30.6 µM (active). With CC(C)(c1ccc(Oc2ccc(N)cc2)cc1)c1ccc(Oc2ccc(N)cc2)cc1 the Potency was 54.5 µM (active). In the case of O=C1CCCCCCCCCCCCCC1, the Potency is reported as “inactive”. In the case of CCOC(=O)C1=NN(c2ccc(Cl)cc2Cl)C(C)(C(=O)OCC)C1 (configuration not stated), the Potency is reported as “inactive”. In the case of CCOc1ccc([N+](=O)[O-])cc1, the Potency is reported as “inactive”. For O=C(Nc1ccccc1)c1cc(Cl)ccc1O, the Potency was 15.4 µM (active). In the case of Oc1ccc(Cl)cc1C1CCCC1, the Potency is reported as “inactive”. In the case of CCCC(=O)c1cc(O)c(O)cc1O, the Potency is reported as 30.6 µM (active). For O=c1[nH]cccc1O, the Potency was “inactive”. For O=C1CCC/C=C\CCCCCCCCCC1, the Potency was “inactive”. In the case of CC(C)=NNC(N)=S, the Potency is reported as “inactive”. With CCCCCCCCCC[N+](C)(CCCCCCCCCC)CCC[Si](OC)(OC)OC the Potency was “inactive”. In the case of c1ccc2occc2c1, the Potency is reported as “inactive”. With CCCCCc1ccc(O)cc1 the Potency was “inactive”.

Target: Progesterone receptor (Homo sapiens) (UniProt P06401)
Sequence (P06401 whole entry, looked up): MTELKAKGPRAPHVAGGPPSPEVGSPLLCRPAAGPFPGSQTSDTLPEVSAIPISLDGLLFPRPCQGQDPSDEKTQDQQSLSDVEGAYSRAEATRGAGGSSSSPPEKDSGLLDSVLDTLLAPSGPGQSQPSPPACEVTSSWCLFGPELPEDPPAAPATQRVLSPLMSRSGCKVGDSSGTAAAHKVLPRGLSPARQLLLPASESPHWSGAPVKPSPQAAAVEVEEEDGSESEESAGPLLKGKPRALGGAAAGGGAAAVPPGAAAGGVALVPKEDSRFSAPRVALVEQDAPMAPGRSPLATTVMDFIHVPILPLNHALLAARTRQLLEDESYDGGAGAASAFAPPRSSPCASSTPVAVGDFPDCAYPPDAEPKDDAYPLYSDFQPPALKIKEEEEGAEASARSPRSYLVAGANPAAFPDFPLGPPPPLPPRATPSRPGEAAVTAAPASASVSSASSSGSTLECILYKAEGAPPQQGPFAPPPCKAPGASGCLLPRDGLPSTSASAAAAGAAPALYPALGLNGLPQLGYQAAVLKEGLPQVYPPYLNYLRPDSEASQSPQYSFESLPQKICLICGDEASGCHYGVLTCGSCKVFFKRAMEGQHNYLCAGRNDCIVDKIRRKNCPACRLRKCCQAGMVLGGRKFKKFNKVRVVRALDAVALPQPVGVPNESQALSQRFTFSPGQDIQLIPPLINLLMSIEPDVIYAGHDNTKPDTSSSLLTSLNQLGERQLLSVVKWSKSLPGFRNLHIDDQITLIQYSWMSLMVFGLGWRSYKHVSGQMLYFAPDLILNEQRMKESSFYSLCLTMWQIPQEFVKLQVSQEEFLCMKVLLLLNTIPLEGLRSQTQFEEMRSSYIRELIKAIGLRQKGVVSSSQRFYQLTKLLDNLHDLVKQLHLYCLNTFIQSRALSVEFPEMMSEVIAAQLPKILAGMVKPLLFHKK
Assay: qHTS assay to identify small molecule agonists of the progesterone receptor (PR) signaling pathway (AID 1346784); further: nearly all actives have a fitted effect of over 30% in size
Settings: PR-UAS-bla HEK293T, beta-lactamase FRET ratio, 16 h; series mostly up to 92.4 µM
How it was run: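 Agonist qHTS: compounds pinned onto 3,000 PR-UAS-bla HEK 293T cells per well in charcoal-stripped serum medium, 16hr at 37C, then beta-lactamase activity measured by LiveBLAzer FRET fluorescence after 2 hours at room temperature.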
In the case of CC(C)(C)c1ccc(OC2CCCCC2O)cc1 (configuration not stated), the outcome is reported as “inactive”. With CN(C/C=C/c1ccccc1)Cc1cccc2ccccc12 the outcome was “inactive”. For c1ccc(-c2nc3ccccc3[nH]2)cc1, the outcome was “inactive”. For CCN(CC)c1ccc(C=O)c(O)c1, the outcome was “inactive”. In the case of CC(C)(C)C1=CC(=O)C(C(C)(C)C)=CC1=O, the outcome is reported as “inactive”. For CC(Cc1ccc(O)c(O)c1)C(C)Cc1ccc(O)c(O)c1 (configuration not stated), the outcome was “inactive”. For CC(C)c1ccc2sc3ccccc3c(=O)c2c1, the outcome was “inactive”. In the case of CCN(CC)c1ccc(C=O)cc1, the outcome is reported as “inactive”. In the case of CCCOC(=O)c1ccc(O)cc1, the outcome is reported as “inactive”. In the case of O=C(N[C@H](CO)[C@H](O)c1ccc([N+](=O)[O-])cc1)C(Cl)Cl, the outcome is reported as “inactive”. In the case of C/C(=C\c1ccc(C(=O)O)cc1)c1ccc2c(c1)C(C)(C)CCC2(C)C, the outcome is reported as “inactive”. With C=Cc1ccc(O)c(OC)c1 the outcome was “inactive”. With Nc1ccc(Oc2cccc(Oc3ccc(N)cc3)c2)cc1 the outcome was “inactive”. With Nc1ccc(Cl)c([N+](=O)[O-])c1 the outcome was “inactive”. In the case of C=CCc1cc(S(=O)(=O)c2ccc(O)c(CC=C)c2)ccc1O, the outcome is reported as “inactive”. For COc1cccc(-c2ccc(/C=C\CN3CCCCCC3)cc2Cl)c1, the outcome was “inactive”. For CC(C)(c1ccc(Oc2ccc(N)cc2)cc1)c1ccc(Oc2ccc(N)cc2)cc1, the outcome was “inactive”. For O=C1CCCCCCCCCCCCCC1, the outcome was “inactive”. In the case of CCCCCCCC/C=C\CCCCCCCC(=O)N(CCO)CCO, the outcome is reported as “inactive”. For CCOC(=O)C1=NN(c2ccc(Cl)cc2Cl)C(C)(C(=O)OCC)C1 (configuration not stated), the outcome was “inactive”. With Oc1ccc(Cl)cc1C1CCCC1 the outcome was “inactive”. For O=c1[nH]cccc1O, the outcome was “inactive”. In the case of O=C1CCC/C=C\CCCCCCCCCC1, the outcome is reported as “inactive”. For CCCCCCCCCC[N+](C)(CCCCCCCCCC)CCC[Si](OC)(OC)OC, the outcome was “inactive”. With c1ccc(C[P+](c2ccccc2)(c2ccccc2)c2ccccc2)cc1 the outcome was “inactive”. With c1ccc2occc2c1 the outcome was “inactive”. For CCCCCc1ccc(O)cc1, the outcome was “inactive”.

Target: Progesterone receptor (Homo sapiens) (UniProt P06401)
Assay: qHTS assay to identify small molecule antagonists of the progesterone receptor (PR) signaling pathway (AID 1346795; active means well fitted inhibition curve with a large enough effect in the signal ratio in the repeat runs, not every such curve was filed as active; the % refers to the signal ratio; further: potency means the concentration at half of the fitted maximal effect)
Settings: PR-UAS-bla HEK293T, beta-lactamase FRET ratio, 16 h; series mostly up to 92.4 µM
How it was run: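 Antagonist mode with agonist R5020 at 1 nM final and 16 hr incubation at 37C. Reporter was beta-lactamase driven by UAS in HEK293T (PR-UAS-bla), 2% charcoal-stripped serum; signal from LiveBLAzer FRET substrate, 2 hr at room temperature.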
In the case of NCc1cccc(C2CCN(C(=O)c3ccc(C#Cc4ccccc4F)o3)CC2)c1, the Potency is reported as 68.6 µM (active). With CC(C)(C)C1=CC(=O)C(C(C)(C)C)=CC1=O the Potency was “inactive”. With CC(Cc1ccc(O)c(O)c1)C(C)Cc1ccc(O)c(O)c1 (configuration not stated) the Potency was 61.1 µM (active). With Nc1ccc(Oc2cccc(Oc3ccc(N)cc3)c2)cc1 the Potency was 30.6 µM (active). In the case of Nc1ccc(Cl)c([N+](=O)[O-])c1, the Potency is reported as 54.5 µM (active). In the case of C=CCc1cc(S(=O)(=O)c2ccc(O)c(CC=C)c2)ccc1O, the Potency is reported as 27.3 µM (active). In the case of O=S(=O)(c1ccc(OCc2ccccc2)cc1)c1ccccc1O, the Potency is reported as 48.6 µM (active). In the case of CC(C)(c1ccc(Oc2ccc(N)cc2)cc1)c1ccc(Oc2ccc(N)cc2)cc1, the Potency is reported as 27.3 µM (active). For O=C1CCCCCCCCCCCCCC1, the Potency was “inactive”. With CCCCCCCC/C=C\CCCCCCCC(=O)N(CCO)CCO the Potency was 43.1 µM (active). With CCOC(=O)C1=NN(c2ccc(Cl)cc2Cl)C(C)(C(=O)OCC)C1 (configuration not stated) the Potency was 27.3 µM (active). In the case of CCOc1ccc([N+](=O)[O-])cc1, the Potency is reported as 27.7 µM (active). In the case of O=C(Nc1ccccc1)c1cc(Cl)ccc1O, the Potency is reported as 24.3 µM (active). In the case of O=C1CCC/C=C\CCCCCCCCCC1, the Potency is reported as 48.6 µM (active). For CCCCCCCCCC[N+](C)(CCCCCCCCCC)CCC[Si](OC)(OC)OC, the Potency was “inactive”. In the case of c1ccc(C[P+](c2ccccc2)(c2ccccc2)c2ccccc2)cc1, the Potency is reported as “inactive”.
